CYP2C9 activ: human CYP2C9 activators, primary screen, biochemical, luminescence; actives 1.4% (n = 96,000); activation factor at 5 µM; recombinant CYP2C9, luciferin-H conversion; hits give high values; factor 1 = untreated enzyme, 0 = blocked; Cytochrome P450 2C9 (Homo sapiens), P11712;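 active = activation factor of 2 or more for CYP2C9 at a 5 µM dose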
Target sequence (P11712 whole entry, looked up): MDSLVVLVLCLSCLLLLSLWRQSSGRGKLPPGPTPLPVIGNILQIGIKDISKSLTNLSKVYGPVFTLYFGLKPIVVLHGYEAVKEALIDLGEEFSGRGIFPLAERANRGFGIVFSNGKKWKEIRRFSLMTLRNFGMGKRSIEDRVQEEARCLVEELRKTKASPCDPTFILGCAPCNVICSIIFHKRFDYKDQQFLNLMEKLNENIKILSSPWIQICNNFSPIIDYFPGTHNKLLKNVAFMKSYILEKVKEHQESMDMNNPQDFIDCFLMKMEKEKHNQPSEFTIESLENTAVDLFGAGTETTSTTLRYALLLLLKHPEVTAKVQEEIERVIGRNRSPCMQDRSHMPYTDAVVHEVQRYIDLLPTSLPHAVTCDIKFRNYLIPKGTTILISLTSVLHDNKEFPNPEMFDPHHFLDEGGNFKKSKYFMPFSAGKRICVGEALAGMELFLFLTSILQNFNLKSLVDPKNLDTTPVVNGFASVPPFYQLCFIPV
Cav3 T inh: Cav3.2 calcium influx blockers – cell-based, Fluo-4 calcium fluorescence, FDSS, MLSMR library, primary screen. Voltage-dependent T-type calcium channel subunit alpha-1H (Homo sapiens), O95180. actives 4% (n = 100,000). Cav3.2-expressing cells; hits give low values. B-score at 10 µM;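 active = single-dose well whose peak fluorescence ratio is a statistical outlier from its plate by either plate-standardised score or position-corrected B-score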
CYP2C9 inhib: blockers of cytochrome P450 2C9 activity – biochemical, luminescence, ADME assay, primary screen | P11712 | CYP2C9 Supersomes, luciferin-H conversion | inhibition, % at 5 µM | actives 20% (n = 96,000) | AID 777, 2007;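 active = blocking of liver enzyme CYP2C9 beyond about 50% at 5 µM, limit read from the data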
CYP2C19 inh: blockers of cytochrome P450 2C19 activity – biochemical, luminescence, ADME assay, primary screen. P33261. CYP2C19 Supersomes, luciferin-H EGE luminescence, 30 min. inhibition, % at 5 µM. actives 21% (n = 96,000);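 active = CYP2C19 inhibition above a set limit at 5 µM in the primary screen, cut at about 50% in these data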
CYP2C19 act: human CYP2C19 activators, primary screen, biochemical, luminescence | recombinant CYP2C19, luciferin-H EGE luminescence; hits give high values; 0 = fully inhibited enzyme, 1 = untreated enzyme | activation factor at 5 µM | 96,000 tested, under 10 active | AID 1025, 2008;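 active = activation factor of at least 2 at 5 µM in the primary screen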
Hits are given with their value; n = inactive. In the library only some 27% were active in any assay of this set; here they are far more common.

SMILES	CYP2C9 activ	Cav3 T inh	CYP2C9 inhib	CYP2C19 inh	CYP2C19 act
C/C(Cn1nnc([N+](=O)[O-])n1)=N\NC(=O)c1ccccc1Cl	n	n	n	n	n
CCCN(CCC)C(=O)CC(c1ccccc1)c1cc(Br)ccc1O (stereo not given)	n	n	n	n	n
Cc1ccc(C(=O)NCCn2cc(SCC(=O)Nc3nnc(C)s3)c3ccccc32)cc1	n	n	80	60	n
CCOC(=O)c1ccc(S(=O)(=O)N2CCN(CC(=O)NC(=O)NC3CCCCC3)CC2)cc1	n	n	60	n	n
CCOC(=O)N1CCN(C(=O)C2CCN(S(=O)(=O)c3ccc(C)cc3)CC2)CC1	n	n	n	n	n
COc1ccc(/C=C2\SC(=O)N(CCNC(=O)C3CC(=O)N(c4ccccc4)C3)C2=O)cc1 (stereo not given)	n	n	59	n	n
COCCn1nnnc1C(c1ccccc1OC)N1CCN(c2ccccc2)CC1 (stereo not given)	n	n	n	n	n

Screens from PubChem BioAssay.
